System: Plasmodium falciparum
Assay: GSK_TCMDC: Inhibition of Plasmodium falciparum Dd2 in whole red blood cells, using parasite LDH activity as an index of growth. Test compounds present at 2uM
Format: functional

| SMILES | Inhibition [%] |
| --- | --- |
| Cl.O=C(CNC1=NCCN1)Nc1ccc(NC(=O)Nc2ccc(NC(=O)CNC3=NCCN3)cc2)cc1 | 75 |
| CC(=O)O.CCc1cc2c(cc1CC)CC(NC[C@@H](O)c1ccc(O)c3[nH]c(=O)ccc13)C2 | 9 |
| COCCNCc1cccc(-c2ccc3c(Nc4ccc(F)cc4Cl)ccnc3c2)c1 | 100 |
| CCCCCCC(N)c1ccc(OCCCOc2ccc(C(N)CCCCCC)cc2)cc1.Cl (centres undefined) | 70 |

System: HepG2
Assay: GSK_TCMDC: Percent inhibition of human HepG2 cell line. Test compounds present at 10uM.
Format: functional

| SMILES | Inhibition [%] |
| --- | --- |
| CN(C)CCNCc1nc(-c2ccc3c(Nc4ccc(Oc5ccccc5)cc4)ccnc3c2)cs1 | 8 |
| CC(=O)CC(=O)N1CCN(c2ccccc2)CC1 | 54 |
| CCOC(=O)c1ccc(NC(=O)N(Cc2ccc(-c3ccc(CN4CCNCC4)cc3)cc2)Cc2cccnc2)cc1.O=C(O)C(F)(F)F | 13 |
| Cc1noc(C)c1-c1cccc(CNCc2ccc(-c3ccc(-c4nc5cc(F)ccc5[nH]4)s3)cc2)c1.O=C(O)C(F)(F)F | 45 |
| O=C(/C=C/c1ccc(Cl)c(Cl)c1)NCCCCCN1CCCN(C(=O)Nc2cc(Cl)nc(Cl)c2)CC1 | 8 |
| CCCCNC(=O)c1[nH]c2c(NC(=O)COc3ccccc3)cccc2c1-c1cccc(NC(=O)C(N)CO)c1 (centres undefined) | 11 |
| O=C(Nc1ccc(-c2cccc(-c3nc4ccccc4[nH]3)c2)cc1)NC1CC1c1ccccc1 (centres undefined) | 63 |
| Clc1cc(Nc2ccnc3ccc(Br)cc23)ccc1Oc1ccc2ccccc2c1Cl | 5 |
| O=C(Nc1ccc2c(c1)CCC2)N[C@H]1CCN(Cc2ccc(OCCCN3CCCCC3)cc2)C1 | 9 |
| Cc1cccc2nc(-c3ccc(-c4cccc(CN5CCC(N)C5)c4)s3)[nH]c12.O=C(O)C(F)(F)F (centres undefined) | 16 |
| CC(C)C[C@H](Nc1ccnc(NCC2CCCCC2)n1)C(=O)NCCOc1ccccc1.O=C(O)C(F)(F)F | 37 |
| Cc1cccc2nc(-c3ccc(-c4cccc(NC(=O)c5cnccc5C(F)(F)F)c4)cc3)[nH]c12 | 25 |
| Cl.O=c1cc(NCCCNCc2cc3c(Cl)cccc3s2)[nH]c2ccccc12 | 6 |
| O=CO.c1ccc(-c2ccc(CNCCCNc3nc4ccccc4[nH]3)cc2)cc1 | 20 |
| Cl.c1ccc2c(Nc3ccc(Cc4ccc(Nc5c6ccccc6nc6ccccc56)cc4)cc3)c3ccccc3nc2c1 | 93 |
| COc1ccc2ncc(F)c(CCN3CC[C@@H](CNCc4cc(C)c5c(c4)OCCO5)C3)c2n1.Cl | 22 |
| O=C(NCC1CCN(Cc2cccc(C(F)(F)F)c2)C1)c1cc(-c2cccc(Cl)c2)cs1.O=C(O)C(F)(F)F (centres undefined) | 15 |
| CCCCNc1ccc(C(=O)NC2CCN(C[C@H](O)c3ccnc4ccc(OC)cc34)CC2)cc1 | 12 |
| NC1CCN(Cc2cccc(-c3ccc(-c4nc5ccccc5[nH]4)cc3)c2)C1.O=C(O)C(F)(F)F (centres undefined) | 24 |
| Cl.O=c1cc(NCCCNCc2sc(Br)nc2Br)[nH]c2ccccc12 | 1 |

| SMILES | Inhibition [%] |
| --- | --- |
| O=[N+]([O-])c1ccc(Nc2nc(N/N=C/c3cc(Cl)cc(Cl)c3O)nc(Nc3ccccc3)n2)cc1 | 29 |
| C[C@H](NC(=O)c1c(CN2CCC(NC(=O)CC(C)(C)C)CC2)c(-c2cccs2)nc2ccccc12)C1CCCCC1 | 0 |
| CCOc1cc(Cc2cnc(N)nc2N)cc(OC)c1OC | 0 |
| CN1CCC(C(=O)Nc2ccc(-c3ccc(-c4nc5ccccc5[nH]4)cc3)cc2)CC1 | 28 |
| CCOC(=O)c1ccc(NC(=O)Nc2cccc(-c3ccc(-c4nc5cccc(C)c5[nH]4)s3)c2)cc1 | 44 |
| COc1ccc(-c2ccc(NC(=O)c3ccc(C#N)cc3)cc2)cc1CN(C)CCN(C)C.O=C(O)C(F)(F)F | 28 |
| Cc1cccc2nc(-c3ccc(-c4ccc(CN5CCCCC5CO)cc4)cc3)[nH]c12.O=C(O)C(F)(F)F (centres undefined) | 32 |
| Cc1cc(N[C@@H](Cc2ccccc2)C(=O)NCCOc2ccccc2)nc(NCCc2cccs2)n1.O=C(O)C(F)(F)F | 8 |
| Cc1ccc(C)c(C2CCN(CCCCNC(=O)c3ccc(NC(=O)c4ccc(Cl)cc4)cc3)CC2)c1 | 15 |
| CCCc1cc(Cc2cnc(N)nc2N)cc2c1OC(C)C2C.Cl (centres undefined) | 32 |
| COc1cc(C=NN=c2cc(C)[nH]c3ccccc23)cc(OC)c1OC | 5 |
| O=C(O)c1cccc2c(-c3ccncc3)cccc12 | 29 |
| O=C(N1CCN(c2ccnc3cc4c(cc23)N(Cc2ccccc2)CC4)CC1)C(F)(F)F | 8 |
| Fc1ccc2[nH]c(-c3ccc(-c4cccc(CN5CCN(c6ccncc6)CC5)c4)cc3)nc2c1.O=C(O)C(F)(F)F | 66 |
| Cc1cc(CN2CC[C@H](NC(=O)c3ccc(Cl)c(Cl)c3)C2)ccc1OCCN1CCNCC1.O=C(O)C(F)(F)F | 15 |
| O=S(=O)(Nc1ccc(CCN2CCC(N3CCCCC3)CC2)cc1)c1cccc2cccnc12 | 14 |
| Cl.O=C(CNC1=NCCN1)Nc1ccc(NC(=O)Nc2ccc(NC(=O)CNC3=NCCN3)cc2)cc1 | 0 |
| CC(=O)O.CCc1cc2c(cc1CC)CC(NC[C@@H](O)c1ccc(O)c3[nH]c(=O)ccc13)C2 | 0 |
| COCCNCc1cccc(-c2ccc3c(Nc4ccc(F)cc4Cl)ccnc3c2)c1 | 8 |
| CCCCCCC(N)c1ccc(OCCCOc2ccc(C(N)CCCCCC)cc2)cc1.Cl (centres undefined) | 100 |

— ChEMBL document CHEMBL1157539, “Thousands of chemical starting points for antimalarial lead identification” (Nature, 2010)
